Only some compounds are listed: those with a hit (about 1.1% of all), similar ones and a draw of the others.
NPSR antag: antagonists of human neuropeptide S receptor cAMP signaling; Q6W5P4; CHO-NPSR cells, cAMP TR-FRET, antagonist mode; Potency, µM (series often up to 38.3 µM), for the others: top-dose activity change, negative = inhibition, usual class: inhibitors; 1% of 220,000 active; AID 1461; also: % is scaled to controls: 0 for no effect and ±100 for the full control effect; nearly all actives have a fitted effect of over 50% in size
AT treatment: potential ataxia-telangiectasia treatments restoring KAP-1 phosphorylation. 0.19% of 320,000 active. F2112 A-T fibroblasts, KAP-1 phosphorylation AlphaLISA; neocarzinostatin DNA damage 30 min before lysis. AID 485349. Potency, µM (doses to about 57.5 µM), inactives show at the top dose activation, usual class: activators; also: % of control where 0% means no effect; nearly all actives have a fitted effect of over 45% in size
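hTERT-immortalized A-T patient fibroblasts (F2112), 500 cells/well in OPTI-MEM, 1% FBS, got compounds for 60 min, then NCS for 30 min at 37C. Lysates were then assayed for phospho-KAP-1 by AlphaLISA (anti-pKAP1 donor, anti-KAP1 acceptor beads), 6 hr at 25C.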
HTT cytoprotect: protects HTT-Q103 PC12 cells, measured by ATP; PC12 HTT-Q103 induced, cytoprotection, ATP luminescence, 40 h; Potency, µM (highest dose often 56.4 µM), for the others: cytoprotection (ATP increase), hits mostly activators; 0.14% of 230,000 active; AID 1471; also: % of control where 0% means no effect; nearly all actives have a fitted effect of over 45% in size
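PC12 cells stably carrying ecdysone-inducible Htt exon 1 (Q103)–GFP were induced with 100 nM tebufenozide (final) alongside library compounds in a dose series. Cytoprotection was scored as retained ATP by ATPlite luminescence.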
HttQ103 aggreg: reduces HttQ103-GFP aggregates in PC12 cells. PC12 HttQ103-GFP aggregates, Acumen cytometry, 40 h. Potency, µM (titrated, usually from 46.1 µM), for inactives: at the highest dose activity change, negative = inhibition, most hits filed as inhibitors. 1.1% of 220,000 active. AID 1688; also: % is scaled to controls: 0 for no effect and ±100 for the full control effect; nearly all actives have a fitted effect of over 60% in size
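Aggregates are detected as GFP objects 1–25 µm with signal 6 STDEV over background in lysates of induced PC12 cells. These carry Huntingtin exon 1 with 103 glutamines fused to GFP under an ecdysone promoter; compounds titrated.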
IDH1 R132H inh: blocks human mutant IDH1 R132H enzyme. O75874. IDH1-R132H enzyme, NADPH consumption, diaphorase/resazurin fluorescence. Potency, µM (top dose mostly 76.6 µM), inactives show at the highest dose activity change, negative = inhibition, hits mostly inhibitors. 0.093% of 390,000 active. AID 602179; also: % is scaled to controls: 0 for no effect and ±100 for the full control effect; nearly all actives have a fitted effect of over 65% in size
Target sequence (O75874 whole entry R132H, stated change not applied): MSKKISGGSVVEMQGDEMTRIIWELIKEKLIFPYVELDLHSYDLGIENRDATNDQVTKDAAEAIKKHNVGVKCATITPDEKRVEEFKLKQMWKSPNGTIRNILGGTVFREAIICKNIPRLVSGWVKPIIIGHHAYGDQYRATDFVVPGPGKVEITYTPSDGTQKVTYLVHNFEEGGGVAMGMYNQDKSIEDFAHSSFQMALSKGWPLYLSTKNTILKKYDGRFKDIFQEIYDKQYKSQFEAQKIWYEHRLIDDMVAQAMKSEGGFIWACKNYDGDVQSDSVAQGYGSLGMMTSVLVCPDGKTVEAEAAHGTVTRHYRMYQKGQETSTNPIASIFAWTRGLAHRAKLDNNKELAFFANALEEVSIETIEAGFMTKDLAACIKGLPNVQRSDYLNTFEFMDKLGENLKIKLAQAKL
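IDH1-R132H (0.5 ug/mL dispensed) in pH 7.5 Tris buffer was preincubated 30 min with compound, then given a substrate mix of 0.016 mM NADPH and 2 mM alpha-KG for 80 min at room temperature; remaining NADPH was read by diaphorase/resazurin fluorescence.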
Numbers without * were called inactive; u = inconclusive; x = no result given; [ ] = another dose, or the depositor's remark. Calls follow the shape of the dose curve; as a rule, active = well fitted curve in the direction sought with a large enough effect; inconclusive = small, poorly fitted or top-dose-only effect, or another doubt; inactive = no such curve, though single readings can be large; an effect the other way counts as inactive or inconclusive. Potency is read from the fitted curve at half-maximal effect.

SMILES | NPSR antag | AT treatment | HTT cytoprotect | HttQ103 aggreg | IDH1 R132H inh
N=c1c2c(n(Cc3ccccc3)c3c1CCC3)CCC2 | -9%[46.1 µM] | -5% | -59% | 8.9µM* | -1%
COc1ccc(NC(=O)C(c2ccc(OC)cc2)N(C)C(=O)CC2NC(=O)NC2=O)cc1 (configuration not stated) | 18% | 4% | 8%[10 µM] | -17% | 5%
COc1ccc2cc(C(=O)CCC(=O)O)ccc2c1 | x | x | -6%[10 µM] | x | x
Cc1ccc(-c2cn3nc(-c4ccccc4)c(-c4ccccc4)nc3n2)cc1 | -16% | 28µM* | -2%[10 µM] | -11%[9.22 µM] | -11%
Cc1ccc(S(=O)(=O)N2CCOCC2)cc1C(=O)N(C)CCOc1ccc(Cl)cc1 | -21% | 22µM* | -15%[10 µM] | 36%[9.22 µM] | -4%
CNc1oc(-c2ccc(C)cc2)nc1P(=O)(c1ccccc1)c1ccccc1 | 13µM* | 17% | -53% | -21% | -11%
COc1ccc(C)cc1NS(=O)(=O)c1ccc2c(c1)CCCN2C(C)=O | x | x | x | x | 0%
O=C(Nc1nc2ccccc2s1)c1ccc(OCC2CCCO2)cc1 (configuration not stated) | -19%[46.1 µM] | 1% | -5%[10 µM] | 32µM* | 9%
COc1cccc(Nc2nc3ccccc3nc2NS(=O)(=O)c2cccs2)c1 | -23%[46.1 µM] | -5% | -77% | 14µM* | -4%
CCCCCCCCNc1nc(Cl)nc(NCc2ccco2)n1 | 9% | 3% | 0%[10 µM] | -22% | 0%
O=C(COC(=O)c1ccccc1Cl)NC1CCCCCC1 | x | 27% | x | x | 4%
c1ccc(CCNc2ncnc3scc(C4COc5ccccc5O4)c23)cc1 (configuration not stated) | u | -2% | -59% | -21% | 6%
Cc1cccc(C)c1NC(=O)CCCn1c(=O)c2cccn2c2ccccc21 | x | x | x | x | 3%
COc1cc(OC)cc(C(=O)NNC(=O)c2ccccn2)c1 | 9% | 4% | -1%[10 µM] | 11µM* | -3%
COc1ccccc1-c1cc(=O)c2cc(O)ccc2o1 | x | x | 2%[1.9 µM] | x | x
C=CCn1c(NCCc2ccccc2)nc2c1c(=O)n(C)c(=O)n2C | 0%[46.1 µM] | -1% | 11%[10 µM] | 11µM* | 7%
COc1ccc(C(=O)n2cc(C(=O)c3cc(C)ccc3O)cn2)cc1OC | -5% | 22% | -15%[0.074 µM] | 18% | 8%
COC(=O)c1ccccc1S(=O)(=O)N1CCc2nc(-c3ccccc3)c3c(c2C1)CO[C@@H](C)C3 | x | x | -4%[10 µM] | x | x
COc1ccc(N(Cc2ccccc2)C(=O)CSc2nnc(Cn3nnc4ccccc43)o2)cc1 | -20%[46.1 µM] | 3% | -12% | u | 0%
O=c1ccn([C@H]2O[C@H](CO)[C@@H](O)[C@@H]2O)c(=O)[nH]1 | x | x | -16% | x | x
Cc1cccc(NC(=S)NCCc2c[nH]c3ccccc23)c1 | -24% | 2% | 9%[10 µM] | 11µM* | 4%
Cc1ccccc1CNC(=O)c1oc2c(c1C)-c1nn(Cc3ccc(Cl)cc3)cc1CC2 | x | x | x | x | -12%
c1ccc(-c2nc(N3CCCCCC3)nc(-n3ccnc3)n2)cc1 | u | -1% | -58% | -16% | -13%
O=[N+]([O-])c1ccc(Sc2cccc[n+]2[O-])c2nonc12 | u | -11% | -98%[10 µM] | 1.1µM* | 8%
N#C[C@H]1[C@H](c2ccccc2)[C@](C#N)(C(=O)c2ccccc2)[C@@H]2C=Cc3ccccc3N21 | u | 16µM* | -18% | 21% | x
SMILES | NPSR antag | AT treatment | HTT cytoprotect | HttQ103 aggreg | IDH1 R132H inh
CC(=O)[C@@]1(O)CC[C@H]2[C@@H]3C[C@H](C)C4=CC(=O)CC[C@]4(C)[C@H]3CC[C@@]21C | -32% | 1% | -44% | 5% | 5%
C/C(=C\C(=O)O)C(=O)Nc1nccs1 | -9%[46.1 µM] | -1% | 2% | 0.11µM* | 2%
CC(Oc1ccc(Cl)cc1Cl)c1nc(-c2ccc(NC(=O)c3ccncc3)cc2)no1 (configuration not stated) | u | -2% | -19%[10 µM] | 15% | 5%
CC(C)NC(=O)Cn1nnc(-c2ccc(Cl)cc2)n1 | 5%[46.1 µM] | 1% | -17%[10 µM] | 13µM* | 4%
COC(=O)N1C2CC3(C)C=C(C)OC1(C)C3c1ccccc12 (configuration not stated) | x | x | 9%[10 µM] | x | x
CCNC(=O)[C@@H]1O[C@@H](n2cnc3c(NCc4ccccc4)ncnc32)[C@@H](O)[C@H]1O | x | x | -15%[1.9 µM] | x | x
Cc1cc(CN2CCN(CCC#N)CC2)c(O)c(C2(C)CCCCC2)c1 | 10µM* | 1% | -11% | -14% | 2%
O=C(O[C@H]1CN2CCC1CC2)N1CCc2ccccc2[C@@H]1c1ccccc1 | x | x | 1% | -5% | x
COCCNC(=O)c1ccc2c(c1)N(Cc1c(F)cccc1Cl)C(=O)c1ccccc1S2 | x | x | x | x | -13%
O=C(O)COCCN1CCN([C@@H](c2ccccc2)c2ccc(Cl)cc2)CC1 | x | x | u | 12%[20.6 µM] | x
CCN1/C(=C/c2cc[n+](C)cc2)C=Cc2cc(C)ccc21 | -27% | -14% | -59%[10 µM] | 8.9µM* | 7%
Cc1cc(C)c(S(=O)(=O)NCc2ccncc2)c(C)c1 | 0%[46.1 µM] | -5% | 35% | 6.3µM* | 3%
Cc1ccc2c(c1)C(c1ccccc1)N(C(=O)Cc1ccc(F)cc1)CC(=O)N2 (configuration not stated) | x | x | x | x | 11%
O=C(CCl)Nc1ccc(N=Nc2ccccc2)cc1 | -48% | 5% | x | u | -14%
COc1cccc(-n2nc(C#N)c(Cl)cc2=O)c1 | -41% | -2% | -173% | 3.5µM* | 4%
CC(C)(C)c1ccc(C(=O)CCCN2CCC(OC(c3ccccc3)c3ccccc3)CC2)cc1 | x | x | -99% | u | x
Cn1c(=O)c2c(nc(NCCc3ccccc3)n2CC(=O)NCCc2ccccc2)n(C)c1=O | -8%[46.1 µM] | 2% | 7%[10 µM] | 14% | -1%
Cc1ccccc1N=Nc1ccc(O)c2ncccc12 | -6% | -9% | -50%[10 µM] | 2.5µM* | 9%
O=C(Nc1ccc(F)cc1)N(CCCN1CCOCC1)Cc1cc2cc3c(cc2[nH]c1=O)OCCO3 | -14%[46.1 µM] | 14µM* | 0% | 14%[9.22 µM] | 1%
Cc1ccc(OCc2nnc(SCC(=O)N3CCOCC3)n2C)cc1 | -6%[46.1 µM] | -7% | 13µM* | 4% | 0%
Cn1cc(C=C2C(=O)OC3(CCCCC3)OC2=O)c2ccccc21 | -15% | -12% | 9%[10 µM] | -8%[9.22 µM] | 16%
Cc1ccc(NC(=O)c2sc3nc(C)nc(N4CCN(c5ccccn5)CC4)c3c2C)c(C)c1 | 13µM* | 4% | -39% | 2%[9.22 µM] | 3%
